Assay results reported in PubChem BioAssay.
The source made the active and inactive calls.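 Rule for the calls, unless noted: active = compounds lowering colon cancer cell viability after pretreatment blocking the GSK3B kinase; inactive = the rest.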

What was measured:
[1] = stimulators of nuclear beta-catenin in C2C12, primary screen, imaging, WNT3A-conditioned medium, mouse C2C12, NPC library (AID 1117326; in the data active = nuclear beta-catenin stimulation mostly above about 4.2%, no sharp cut-off; inactive = mostly below about 10%; note: reference of the scale not given here); conditions: stronger effect = higher value
[2] = stimulators of insulin release from INS-1E, primary screen, cell-based, 5 mM glucose, NPC library (AID 1117329;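 active = compound raises insulin release from rat beta cells at 5 mM glucose, no numeric limit stated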; note: reference of the scale not given here); conditions: rat INS-1E insulin secretion, at 10 µM, stronger effect = higher value
[3] = growth inhibition of GSK3B-pretreated HCT116 cells – cell-based, CellTiter-Glo, 0.2 to 20 µM (AID 1117336); conditions: HCT116 viability after GSK3B inhibitor, at 20 µM, stronger effect = higher value
[4] = inhibition of endothelial tube formation, primary screen, imaging, VEGF stimulated, CD31 staining, tube area, NPC library (AID 1117340;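 active = compound that reduces growth-factor-driven endothelial tube area in a mixed cell culture, no cutoff stated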); conditions: VEGF-stimulated ADSC/ECFC co-culture, at 10 µM, stronger effect = higher value
[5] = glucagon-like peptide 1 release enhancers, primary assay, NCI-H716 cell line, NPC library (AID 1117341;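 active = compound raises GLP1 secretion from the human gut endocrine cells, with no numeric limit stated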; note: reference of the scale not given here); conditions: NCI-H716 cells, at 10 µM, stronger effect = higher value
[6] = HCT116 colon cancer cell growth inhibition, primary screen, CellTiter-Glo luminescence, NPC library (AID 1117342;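 active = compounds that lower survival of HCT116 colon cancer cells in the luminescence readout, no numeric limit stated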); conditions: at 20 µM (top of the series)
[7] = CellTiter-Glo luminescent readout of SW480 viability loss, NPC library primary (AID 1117343;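 active = compounds that lower viability of the colon cancer cells in the luminescence readout, with no numeric limit stated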); conditions: CellTiter-Glo luminescence; at 20 µM (top of the series)
[8] = decreased DLD-1 cellular survival, CellTiter-Glo luminescent readout, NPC compound collection, primary HTS (AID 1117346;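 active = compounds that lower survival of DLD-1 colon cancer cells in the luminescence readout, no cutoff given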); conditions: DLD-1 viability, CellTiter-Glo luminescence; at 20 µM (top of the series)

CSCC[C@H](N)C(=O)O
1.3%: nuclear beta-catenin stimulation ([1]; stimulation, at 2 µM)
inactive: nuclear beta-catenin stimulation ([1]; at 10 µM) 1.9% | insulin secretion stimulation [2] 0.5% | viability decrease [3] -8.1% | tube area decrease [4] 2.3% | GLP1 secretion stimulation [5] -2.6% | inhibition of viability [6] 0.5% | viability decrease (inhibition) [7] 0.4% | viability decrease (inhibition) [8] -6%

CC(=O)Oc1ccc(C2(c3ccc(OC(C)=O)cc3)C(=O)Nc3ccccc32)cc1
inactive: nuclear beta-catenin stimulation ([1]; at 10 µM) 1.7% | insulin secretion stimulation [2] -2.1% | viability decrease [3] 32.6% | GLP1 secretion stimulation [5] 4% | inhibition of viability [6] 39% | viability decrease (inhibition) [7] 15.8% | viability decrease (inhibition) [8] 49.1%
0.9%: nuclear beta-catenin stimulation ([1]; stimulation, at 2 µM)
active: tube area decrease [4] 51.8%

CCc1cc2cc(OC)c(OC)cc2c(Cc2ccccc2)n1
3.1%: nuclear beta-catenin stimulation ([1]; stimulation, at 2 µM)
inactive: nuclear beta-catenin stimulation ([1]; at 10 µM) 7.1% | insulin secretion stimulation [2] 15.8% | viability decrease [3] 46.2% | tube area decrease [4] 18.5% | GLP1 secretion stimulation [5] 3.6% | inhibition of viability [6] 41.3% | viability decrease (inhibition) [7] -9.7% | viability decrease (inhibition) [8] 25.5%

CN(C)CCCOC1(Cc2ccccc2)CCCCCC1
inactive: nuclear beta-catenin stimulation ([1]; at 10 µM) 6% | insulin secretion stimulation [2] 4.2% | viability decrease [3] -55.2% | tube area decrease [4] 17.7% | GLP1 secretion stimulation [5] 6.8% | inhibition of viability [6] 7.6% | viability decrease (inhibition) [7] 33.2% | viability decrease (inhibition) [8] -33.1%
5.8%: nuclear beta-catenin stimulation ([1]; stimulation, at 2 µM)

NCCCC[C@H](N)C(=O)O
2%: nuclear beta-catenin stimulation ([1]; stimulation, at 2 µM)
inactive: nuclear beta-catenin stimulation ([1]; at 10 µM) 1.6% | insulin secretion stimulation [2] -2.1% | viability decrease [3] 1.2% | tube area decrease [4] -14.1% | GLP1 secretion stimulation [5] -3.9% | inhibition of viability [6] -2.6% | viability decrease (inhibition) [7] 12.8% | viability decrease (inhibition) [8] -0.6%

CCCC(=O)OC[C@@H](OC(=O)CCC)[C@@H](OC(=O)CCC)[C@H](Cn1c2nc(=O)[nH]c(=O)c-2nc2cc(C)c(C)cc21)OC(=O)CCC
inactive: nuclear beta-catenin stimulation ([1]; at 10 µM) -0.4% | insulin secretion stimulation [2] 1.9% | viability decrease [3] 39.1% | tube area decrease [4] 14.1% | GLP1 secretion stimulation [5] 2.6% | inhibition of viability [6] 11.7% | viability decrease (inhibition) [7] 25.5% | viability decrease (inhibition) [8] 24.5%
2.2%: nuclear beta-catenin stimulation ([1]; stimulation, at 2 µM)

O=C1CC[C@H](C(=O)N2CCCCC2)N1
inactive: nuclear beta-catenin stimulation ([1]; at 10 µM) 1.7% | insulin secretion stimulation [2] 0.8% | viability decrease [3] 8.8% | GLP1 secretion stimulation [5] 0.9% | inhibition of viability [6] 0.8% | viability decrease (inhibition) [7] -22% | viability decrease (inhibition) [8] 0.1%
active: tube area decrease [4] 87.3%
1%: nuclear beta-catenin stimulation ([1]; stimulation, at 2 µM)

O=C(Nc1ccc(Cl)cc1)Nc1ccc(Cl)c(C(F)(F)F)c1
-0.2%: nuclear beta-catenin stimulation ([1]; stimulation, at 2 µM)
active: viability decrease [3] 99.4% | tube area decrease [4] 108% | inhibition of viability [6] 99.3% | viability decrease (inhibition) [7] 102% | viability decrease (inhibition) [8] 102%
inactive: nuclear beta-catenin stimulation ([1]; at 10 µM) 25.5% | insulin secretion stimulation [2] -0.8% | GLP1 secretion stimulation [5] -3.9%

CCOC(=O)COc1ccc2c(C)c(CCN(CC)CC)c(=O)oc2c1Cl
inactive: nuclear beta-catenin stimulation ([1]; at 10 µM) -2.3% | insulin secretion stimulation [2] 0% | viability decrease [3] -5% | GLP1 secretion stimulation [5] 2.5% | inhibition of viability [6] 15.1% | viability decrease (inhibition) [7] 7.8% | viability decrease (inhibition) [8] -17.9%
active: tube area decrease [4] 45.5%
-0.4%: nuclear beta-catenin stimulation ([1]; stimulation, at 2 µM)

CCCc1ccc(OCC(=O)N2CCN(C(=O)COc3ccc(CCC)cc3OC)CC2)c(OC)c1
inactive: nuclear beta-catenin stimulation ([1]; at 10 µM) 0.8% | insulin secretion stimulation [2] 2.6% | viability decrease [3] -50.5% | GLP1 secretion stimulation [5] 10.9% | inhibition of viability [6] 48.2%
2.5%: nuclear beta-catenin stimulation ([1]; stimulation, at 2 µM)
active: tube area decrease [4] 43.5% | viability decrease (inhibition) [7] 97.2% | viability decrease (inhibition) [8] 101%

COc1ccc(S(=O)(=O)N2c3ccc(Cl)cc3[C@@](O)(c3ccccc3Cl)[C@H]2C(=O)N2CCC[C@@H]2C(N)=O)cc1OC
-0.8%: nuclear beta-catenin stimulation ([1]; stimulation, at 2 µM)
inactive: nuclear beta-catenin stimulation ([1]; at 10 µM) 0.6% | insulin secretion stimulation [2] 2.35% | viability decrease [3] 47.7% | tube area decrease [4] -23.5% | GLP1 secretion stimulation [5] -0.7% | inhibition of viability [6] 34% | viability decrease (inhibition) [7] 0.4% | viability decrease (inhibition) [8] 4.6%

CN(CC1(C)CCCO1)S(=O)(=O)c1ccc(Cl)c(S(N)(=O)=O)c1 (stereo not given)
-1.9%: nuclear beta-catenin stimulation ([1]; stimulation, at 2 µM)
inactive: nuclear beta-catenin stimulation ([1]; at 10 µM) -0.8% | insulin secretion stimulation [2] 2% | viability decrease [3] -0.1% | tube area decrease [4] -8.9% | GLP1 secretion stimulation [5] 2.8% | inhibition of viability [6] 12.4% | viability decrease (inhibition) [7] -9.7% | viability decrease (inhibition) [8] 2.2%

CCn1ccc(NS(=O)(=O)c2ccc(N)cc2)nc1=O
1.4%: nuclear beta-catenin stimulation ([1]; stimulation, at 2 µM)
inactive: nuclear beta-catenin stimulation ([1]; at 10 µM) 1.9% | insulin secretion stimulation [2] 3.4% | viability decrease [3] -22.1% | tube area decrease [4] 11.6% | GLP1 secretion stimulation [5] 2.7% | inhibition of viability [6] -54.2% | viability decrease (inhibition) [7] -2.8% | viability decrease (inhibition) [8] -26.4%

Oc1cccc(O)c1O
inactive: nuclear beta-catenin stimulation ([1]; at 10 µM) 5% | insulin secretion stimulation [2] 2.5% | tube area decrease [4] 24.9% | GLP1 secretion stimulation [5] -1% | inhibition of viability [6] 45.7% | viability decrease (inhibition) [8] 17.2%
2.5%: nuclear beta-catenin stimulation ([1]; stimulation, at 2 µM)
active: viability decrease [3] 68.9% | viability decrease (inhibition) [7] 101%

Cc1onc(-c2c(Cl)cccc2Cl)c1C(=O)Cl
0.5%: nuclear beta-catenin stimulation ([1]; stimulation, at 2 µM)
inactive: nuclear beta-catenin stimulation ([1]; at 10 µM) -0.1% | insulin secretion stimulation [2] 1.5% | viability decrease [3] -3.8% | GLP1 secretion stimulation [5] 5.9% | inhibition of viability [6] 13.6% | viability decrease (inhibition) [7] 17% | viability decrease (inhibition) [8] -2.5%
active: tube area decrease [4] 54.1%
